Measured values as given in PubChem BioAssay.
The source made the active and inactive calls. Unless noted, no rule for the calls is given here.

Experiments:
[1] = resazurin metabolic signal in HepG2 cells – cell-based, resazurin fluorescence, 24 h, PK04 Diversity Set, profiling panel (AID 1172); conditions: HepG2 viability, higher = more signal; also: test concentration not given here
[2] = budding yeast growth changes without added modifier – OD600, strain BY4716, 24 h, basal condition, primary screen (AID 1173); conditions: S. cerevisiae BY4716 growth, OD600, 24 h; higher = more signal, called active from +8 up or from −8 down
[3] = viability profiling in MM1S myeloma cells – cell-based, resazurin fluorescence, basal, 24 h, PK04 Diversity Set, profiling panel (AID 1174); conditions: higher = more signal, called active from +8 up or from −8 down;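 also: MM1S multiple myeloma cell line; test concentration not given here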
[4] = biological target: Dihydroorotate dehydrogenase (quinone), mitochondrial (Plasmodium falciparum (isolate 3D7)) (UniProt Q08210); experiment: inhibition of P. falciparum DHODH – biochemical, C-terminal His tag, absorbance 600 nm, primary screen (AID 1175); conditions: PfDHODH enzyme, DCIP absorbance 600 nm; higher = more signal, called active from +8 up or from −8 down;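 also: recombinant parasite enzyme with a five histidine tag at its C terminus; test concentration not given here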
[5] = inhibition of PAO1 biofilm formation – strain PAO1, LB-PBS medium, absorbance 600 nm, primary screen (AID 1176); also: test concentration not given here; conditions: P. aeruginosa PAO1 growth/biofilm, A600, 12 h; higher = more signal
[6] = growth modulation of vineyard yeast isolate – strain RM11-1a, OD600, basal, 24 h, primary screen (AID 1177);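 also: cultures grown under basal conditions with no added stressor; test concentration not given here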; conditions: S. cerevisiae RM11-1a growth, OD600, 24 h; higher = more signal, called active from +8 up or from −8 down
[7] = growth of efflux-deficient E. coli DRC39 – strain DRC39, OD650, 24 h, E. coli filamentation inducers, primary screen (AID 1178);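 also: growth measured as culture turbidity by optical density at 650 nm; test concentration not given here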; conditions: E. coli DRC39 acrAB, higher = more signal, called active from +8 up or from −8 down
[8] = growth of efflux-deficient E. coli DRC39 – strain DRC39, OD650, 48 h, E. coli filamentation inducers, primary screen (AID 1179);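 also: screen aims at cell division blockers that make cells filament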; conditions: E. coli DRC39 delta-acrAB growth, higher = more signal, called active from +8 up or from −8 down
[9] = viability profiling in RPMI8226 myeloma cells – cell-based, resazurin fluorescence, basal, 24 h, PK04 Diversity Set, profiling panel (AID 1180); conditions: higher = more signal;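 also: RPMI8826 multiple myeloma cell line at 5000 cells per well; test concentration not given here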
[10] = biological target: E3 ubiquitin-protein ligase XIAP (Homo sapiens) (UniProt P98170); experiment: small molecules binding XIAP protein – biophysical, small-molecule microarray, fluorescence 635 nm, primary screen (AID 1181); conditions: higher = more signal;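 also: score merges 667 nm emission and signal to noise over triplicate slides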
Chain of E3 ubiquitin-protein ligase XIAP (Homo sapiens) (P98170 whole entry, looked up): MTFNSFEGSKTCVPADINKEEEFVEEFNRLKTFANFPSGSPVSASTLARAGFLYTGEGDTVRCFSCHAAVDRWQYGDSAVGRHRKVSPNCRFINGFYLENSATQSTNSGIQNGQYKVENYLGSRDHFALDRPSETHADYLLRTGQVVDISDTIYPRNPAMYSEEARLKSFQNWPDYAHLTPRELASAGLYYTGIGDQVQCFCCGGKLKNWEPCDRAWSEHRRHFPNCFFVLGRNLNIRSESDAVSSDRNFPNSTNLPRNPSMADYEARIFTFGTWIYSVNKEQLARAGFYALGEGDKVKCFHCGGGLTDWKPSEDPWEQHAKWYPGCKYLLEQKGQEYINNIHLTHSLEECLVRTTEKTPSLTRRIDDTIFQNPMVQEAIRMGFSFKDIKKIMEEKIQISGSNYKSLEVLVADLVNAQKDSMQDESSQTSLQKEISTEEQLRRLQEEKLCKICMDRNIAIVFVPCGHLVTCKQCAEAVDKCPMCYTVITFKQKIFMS

Chain of Dihydroorotate dehydrogenase (quinone), mitochondrial (Plasmodium falciparum (isolate 3D7)) (Q08210 whole entry, looked up): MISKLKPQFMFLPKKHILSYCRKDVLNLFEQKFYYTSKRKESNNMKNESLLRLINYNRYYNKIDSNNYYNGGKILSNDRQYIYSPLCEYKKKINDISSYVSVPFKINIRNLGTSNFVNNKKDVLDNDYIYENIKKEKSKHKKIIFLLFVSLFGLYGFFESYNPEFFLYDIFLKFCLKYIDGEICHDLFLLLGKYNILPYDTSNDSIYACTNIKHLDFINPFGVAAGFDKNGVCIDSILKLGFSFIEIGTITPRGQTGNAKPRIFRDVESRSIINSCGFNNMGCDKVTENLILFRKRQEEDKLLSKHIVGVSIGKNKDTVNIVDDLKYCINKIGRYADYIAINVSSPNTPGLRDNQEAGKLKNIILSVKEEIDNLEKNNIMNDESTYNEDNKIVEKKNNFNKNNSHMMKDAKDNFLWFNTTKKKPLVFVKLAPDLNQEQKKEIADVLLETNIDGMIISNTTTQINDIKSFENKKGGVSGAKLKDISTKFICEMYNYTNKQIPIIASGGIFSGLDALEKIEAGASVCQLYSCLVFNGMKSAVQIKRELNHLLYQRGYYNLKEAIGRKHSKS

Structure (SMILES) | z-score [1] | z-score [2] | z-score [3] | composite z-score [4] | z-score [5] | z-score [6] | z-score [7] | z-score [8] | z-score [9] | composite z-score [10]
CC(C)CON=C1C[C@@H](O)[C@@H](O)[C@@H]2[C@@H]3C(=O)N([C@@H](C)c4ccccc4)C(=O)[C@@H]3CC[C@@H]12 | -0.161 | 0.221 (inactive) | -0.827 (inactive) | 0.291 (inactive) | 1.6 (inactive) | -0.251 (inactive) | -0.286 (inactive) | -0.112 (inactive) | -0.534 | 0.209
CCOC(=O)[C@H](CC(C)C)NC(=O)CCC1CC(OC(=O)NCCc2ccc(F)cc2)CC2(CCCC(COC(=O)NCCOC)O2)O1 (stereo not given in full) | 0.0369 | 1.02 (inactive) | 0.581 (inactive) | 0.753 (inactive) | 0.283 (inactive) | 0.963 (inactive) | 0.0415 (inactive) | -0.489 (inactive) | 0.464 | -0.18
CO[C@H]1COC(=O)CCC[C@H](C)[C@H](OC)COC(=O)CC=C[C@@H]1C | 0.631 | -2.21 (inactive) | 0.364 (inactive) | -1.04 (inactive) | -0.692 (inactive) | -1.93 (inactive) | 0.115 (inactive) | 0.757 (inactive) | 0.541 | 0.0593
CC(C)(C)N1C(=O)[C@H]2[C@H]3[C@H](O)[C@H](O)CC(=NNC(=O)OCc4ccccc4)[C@@H]3CC[C@H]2C1=O | -0.169 | 0.216 (inactive) | -0.484 (inactive) | -0.111 (inactive) | -0.413 (inactive) | -0.168 (inactive) | 0.223 (inactive) | 0.342 (inactive) | -0.376 | -0.102
C=C(C)C(=O)OC[C@H]1CN2[C@@H](CC[C@@H](C)[C@@H]2c2ccc(Br)cc2)C(=O)O1 | 0.497 | -1.84 (inactive) | -0.255 (inactive) | 0.672 (inactive) | -0.136 (inactive) | 0.912 (inactive) | 0.644 (inactive) | -1.77 (inactive) | -0.314 | 0.256
COC(=O)[C@H](C)NC(=O)CCC1CC(OC(=O)NCc2cccc3ccccc23)CC2(CCCC(COC(=O)NCc3ccccc3)O2)O1 (stereo not given in full) | 2.27 | -0.79 (inactive) | 1.18 (inactive) | 0.0095 (inactive) | -0.376 (inactive) | 0.136 (inactive) | -0.221 (inactive) | 0.324 (inactive) | 1.42 | -0.123
CCN1C(=O)[C@H]2[C@H]3[C@H](O)[C@H](O)CC(=NO[C@H](C)c4cn([C@H](CO)Cc5ccccc5)nn4)[C@@H]3CC[C@H]2C1=O | -0.948 | 0.0722 (inactive) | -1.37 (inactive) | -0.613 (inactive) | 0.359 (inactive) | -0.141 (inactive) | 1.44 (inactive) | 0.829 (inactive) | -1.46 | 0.0178
CO[C@@H]1COC(=O)CC=C[C@H](C)[C@H](OC)COC(=O)[C@@H]2CCCN2C(=O)CC=C[C@H]1C | -0.144 | -1.17 (inactive) | 0.918 (inactive) | -0.222 (inactive) | -1.33 (inactive) | -0.203 (inactive) | 0.422 (inactive) | -0.0617 (inactive) | 0.306 | -0.02
CCOC(=O)[C@H](Cc1ccccc1)NC(=O)CCC1CC(OC(=O)NCc2cccc3ccccc23)CC2(CCCC(COC(=O)NCC3CCCCC3)O2)O1 (stereo not given in full) | 1.21 | -0.424 (inactive) | 1.43 (inactive) | -0.105 (inactive) | 0.143 (inactive) | -0.104 (inactive) | -0.475 (inactive) | 0.481 (inactive) | 0.0833 | 0.0424
C=CC[C@@H]1C=C[C@H](ON=C[C@@H](NS(=O)(=O)c2ccc(C)cc2)[C@H](C)C=CCC(=O)OC)[C@@H](CO)O1 | -0.71 | 0.071 (inactive) | -0.681 (inactive) | -0.383 (inactive) | 0.0525 (inactive) | -0.0257 (inactive) | -0.251 (inactive) | 0.119 (inactive) | -0.422 | -0.231
COC(=O)C(C(=O)OC)C1CCCC(=O)C1 (stereo not given) | -0.598 | -0.272 (inactive) | -1.14 (inactive) | 0.437 (inactive) | -0.482 (inactive) | 0.386 (inactive) | -1.37 (inactive) | -0.561 (inactive) | -0.53 | -0.34
COC(=O)[C@@H]1CC[C@H](C)[C@@H](c2ccc(C)cc2)N1C(=O)c1ccc(C=NOC[C@@H](O)[C@H]2O[C@@H]3OC(C)(C)O[C@@H]3[C@H]2O)cc1 | -0.187 | -0.318 (inactive) | -1.05 (inactive) | -0.354 (inactive) | 0.642 (inactive) | -0.168 (inactive) | 0.507 (inactive) | 0.577 (inactive) | -0.772 | -0.173
